Each compound was assayed against Follistatin (Homo sapiens) (UniProt P19883) (assay: FST protein binding to printed compounds – biochemical, small-molecule microarray, 635/667 nm fluorescence, primary screen (AID 1132)). Conditions: 635 nm fluorescence, higher = more signal.
Sequence of Follistatin (Homo sapiens) (P19883 whole entry, looked up): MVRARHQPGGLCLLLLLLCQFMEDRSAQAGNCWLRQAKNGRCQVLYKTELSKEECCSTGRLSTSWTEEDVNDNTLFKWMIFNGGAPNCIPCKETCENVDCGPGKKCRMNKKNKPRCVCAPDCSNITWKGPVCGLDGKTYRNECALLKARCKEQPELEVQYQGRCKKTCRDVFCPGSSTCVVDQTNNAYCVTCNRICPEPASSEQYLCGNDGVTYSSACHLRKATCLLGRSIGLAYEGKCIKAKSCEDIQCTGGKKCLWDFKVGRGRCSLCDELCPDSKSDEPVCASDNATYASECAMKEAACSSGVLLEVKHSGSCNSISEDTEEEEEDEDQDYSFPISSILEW
In the case of `CCN1C(=O)[C@@H]2[C@H]3C(=CC[C@@H]2C1=O)C1(OCCCO1)[C@H]1O[C@H]1[C@H]3O`, the composite z-score is reported as 1.12.
`CCOC(=O)[C@H](Cc1ccccc1)NC(=O)CCC1CC(OC(=O)NCCc2ccc(F)cc2)CC2(CCCC(COC(=O)NCCc3ccccc3OC)O2)O1` (stereo partly drawn) showed a composite z-score of 0.818.
Work on `CCOC(=O)NN=C1C[C@@H](O)[C@@H](O)[C@@H]2[C@@H]3C(=O)N(c4cccc(Oc5ccccc5)c4)C(=O)[C@@H]3CC[C@H]12` yielded a composite z-score of 0.519.
With `CCCCC#C[C@@H]1C=C[C@H](Oc2ccc(C(=O)OC)cc2)[C@@H](COC(=O)OCC)O1` the composite z-score was 0.974.
`CCCNC(=O)OC[C@H]1O[C@H](CCON=C(C)CCN2CCc3nc(CC)c(CC)cc3C2)C=C[C@@H]1Oc1ccc(OC)cc1` gave a composite z-score of 0.248.
`CCC1=NOC(CCC2CC(OC(=O)NCc3cccc4c3OCO4)CC3(CCCC(COC(=O)NCCc4ccccc4OC)O3)O2)C1` (stereo not drawn) was tested, and the composite z-score was 0.505.
`CO[C@@H]1COC(=O)CC=C[C@H](C)[C@H](OC)COC(=O)[C@H](C)NC(=O)CC=C[C@H]1C` was tested, and the composite z-score was 1.41.
`C#CCCCON=C1C[C@@H](O)[C@@H](O)[C@@H]2[C@@H]3C(=O)N(C(C)(C)C)C(=O)[C@@H]3CC[C@H]12` gave a composite z-score of -0.861.
Work on `CCOC(=O)[C@H](Cc1ccccc1)NC(=O)CCC1CC(OC(=O)NCc2ccc3c(c2)OCO3)CC2(CCCC(COC(=O)NCCC(C)C)O2)O1` (stereo partly drawn) yielded a composite z-score of 0.443.
`COC(=O)CC=C[C@@H](C)[C@@H](C=NO[C@H](C)c1cn([C@H](CO)Cc2ccccc2)nn1)NS(=O)(=O)c1ccc(C)cc1` was tested, and the composite z-score was 0.268.
Work on `CCN1C(=O)[C@H]2[C@H]3[C@H](O)[C@H](O)CC(=O)[C@@H]3CC[C@H]2C1=O` yielded a composite z-score of 0.468.
With `CCO[C@H](c1cc(OC)cc([N+](=O)[O-])c1OC)[C@H](C)C=CCC(=O)OC` the composite z-score was 0.66.
In the case of `COC(=O)[C@H](C)NC(=O)CCC1CC(OC(=O)NCCc2ccc(F)cc2)CC2(CCCC(COC(=O)NCc3cccc(C(F)(F)F)c3)O2)O1` (stereo partly drawn), the composite z-score is reported as 1.19.
In the case of `CCOC(=O)[C@H](CC(C)C)NC(=O)CCC1CC(OC(=O)NCc2ccc3c(c2)OCO3)CC2(CCCC(COC(=O)NCc3cccc(C(F)(F)F)c3)O2)O1` (stereo partly drawn), the composite z-score is reported as 0.337.
`COC(=O)[C@H](C)NC(=O)CCC1CC(OC(=O)NCc2ccc3c(c2)OCO3)CC2(CCCC(COC(=O)NCc3cccc(C(F)(F)F)c3)O2)O1` (stereo partly drawn) gave a composite z-score of 0.792.
`C[C@@H](c1ccccc1)N1C(=O)[C@H]2[C@H]3[C@H](O)[C@H](O)CC(=NO[C@@H]4O[C@H](CO)[C@@H](O)[C@H](O)[C@H]4O)[C@H]3CC[C@H]2C1=O` was tested, and the composite z-score was 0.656.
With `CCc1cc2c(nc1CC)CCN(CCC(C)=NO[C@H](C)c1cn([C@H](CO)Cc3ccccc3)nn1)C2` the composite z-score was 0.672.
`O=C1C[C@@H](O)[C@@H](O)[C@@H]2[C@@H]3C(=O)N(Cc4ccccc4)C(=O)[C@@H]3CC[C@@H]12` was tested, and the composite z-score was 0.892.
For `COc1ccc(O[C@H]2C=C[C@@H](c3ccccc3)O[C@@H]2CON=CC[C@@H]2C=C[C@H](OC(C)=O)[C@@H](COC(C)=O)O2)cc1`, the composite z-score was 0.229.
`Cc1ccc(S(=O)(=O)n2c3ccccc3c3nnc(C(=O)c4ccccc4)nc32)cc1` showed a composite z-score of 0.583.
With `CCCNC(=O)OC[C@H]1O[C@H](CCON=C(C)CCC(=O)OC[C@H]2O[C@H](c3ccccc3)C=C[C@@H]2Oc2ccc(OC)cc2)C=C[C@@H]1Oc1ccc(OC)cc1` the composite z-score was -0.342.
`COC(=O)CC=C[C@@H](C)[C@H](OCc1cccc(-c2ccccc2)c1)C1CCCCC1` gave a composite z-score of 0.768.
Compound `O=C(NN=C1C[C@@H](O)[C@@H](O)[C@@H]2[C@@H]3C(=O)N(Cc4ccccc4)C(=O)[C@@H]3CC[C@@H]12)OCc1ccccc1` has a composite z-score of 0.165.
In the case of `COc1ccc(COC(=O)NN=C2C[C@@H](O)[C@@H](O)[C@@H]3[C@@H]4C(=O)N(Cc5ccccc5)C(=O)[C@@H]4CC[C@H]23)cc1`, the composite z-score is reported as -0.311.
`COc1ccc(O[C@H]2C=C[C@@H](c3ccccc3)O[C@@H]2CON=C(C)CCC(=O)OC[C@H]2O[C@H](c3ccccc3)C=C[C@@H]2Oc2ccc(OC)cc2)cc1` gave a composite z-score of -0.174.
`CCCNC(=O)OC[C@H]1O[C@H](CCON=Cc2ccc(C(=O)N3[C@H](c4ccc(C)cc4)[C@@H](C)CC[C@H]3C(=O)OC)cc2)C=C[C@@H]1Oc1ccc(OC)cc1` was tested, and the composite z-score was 0.277.
`CCOC(=O)CCN1C(=O)[C@H]2[C@H]3[C@H](O)[C@H](O)CC(=NNC(=O)OCc4ccccc4)[C@@H]3CC[C@H]2C1=O` showed a composite z-score of 0.937.
With `C[C@@H](c1ccccc1)N1C(=O)[C@H]2[C@H]3[C@H](O)[C@H](O)CC(=NOCc4ccccc4)[C@H]3CC[C@H]2C1=O` the composite z-score was 0.287.

From PubChem BioAssay
